Test results: PubChem BioAssay AID463173 (ICCB-Longwood Screening Facility, Harvard Medical School, 2010)
In all, about 52,000 compounds went through this assay and about 4,300 (8.3%) were called active. What follows is part of a selection rich in actives, with near analogues and random picks from the rest. A number with no mark means an inactive call. No stated cut-off is given here; in the data, active means survival mostly below about 52% (no sharp cut-off); inactive means mostly above about 56%.

system: DeltatarO mutant; assay: growth inhibition of S. aureus wild type versus tarO mutant, primary screen, teichoic acid synthesis inhibitors, RN4220, OD600 (AID 463173); conditions: OD600, 18 h, hits give low values, screened at 18.75 µg/mL (by protocol)

| SMILES | survival |
| --- | --- |
| CCc1ccc(NC(=O)C(CC)n2nnc(C(=O)OC)c2C(=O)OC)cc1 (stereo unspecified) | -3% (active) |
| Cc1nc(-c2ccc(F)cc2)sc1CCNC(=O)Cc1ccc(F)cc1 | 81% |
| CCCn1c2ccccc2c2cnn(CC(=O)NCCCOC(C)C)c(=O)c21 | -5% (active) |
| Cc1ccc(C(=O)OCc2cc(=O)n3nc(-c4cccs4)sc3n2)cc1 | 95% |
| CCOC(=O)c1c(C)oc2c1cc(NS(=O)(=O)c1ccc(C)cc1)c1ccccc12 | 56% |
| Cc1ccc(CNC(=O)CN2C(=O)CSc3c2c(C)nn3-c2ccccc2)cc1 | 89% |
| COc1cc2ccccc2cc1C(=O)Nc1ccc2oc(-c3ccc(Cl)cc3)nc2c1 | 59% |
| Cn1cc(C(=O)N2CCN(c3cccc(Cl)c3)CC2)c(=O)c2cc(S(=O)(=O)N3CCCC3)ccc21 | 128% |
| O=C(Nc1cccnc1)Nc1c[nH]c2c(Cl)cccc2c1=O | 89% |
| COc1ccc(NC(=O)C2=C(C)Nc3ncnn3C2c2ccc(O)cc2)cc1 (stereo unspecified) | 101% |
| COc1ccc(NC(=O)COCc2cc(-c3ccco3)on2)cc1Cl | 112% |
| Cc1ccc(-c2onc(C)c2C)cc1S(=O)(=O)N1c2ccccc2CC1C (stereo unspecified) | 79% |
| COc1ccccc1C(=O)N1CCC(c2noc(-c3ccc(S(=O)(=O)N4CCCC4)cc3)n2)CC1 | 98% |
| O=c1[nH]c(SCc2cccc(Cl)c2)nc2c1CCC2 | 85% |
| COc1ccc(-c2cc(C(=O)NCc3ccc(F)cc3)no2)cc1 | 178% |
| Cc1ccc(CN(C(=O)c2ccc(OCC(C)C)cc2)c2ccccn2)o1 | 104% |
| Cc1ccc(Nc2c3c(nc4ccccc24)CCC3)cc1F | 2% (active) |
| COc1ccc(OCC(=O)OCc2cc(=O)n3nc(-c4cccs4)sc3n2)cc1 | 94% |
| CCc1ccc(CNC(=O)Cn2nc(C)n3c(cc4cc(C)ccc43)c2=O)cc1 | 83% |
| Cc1ccc(-n2nc(C(=O)NCc3ccc(F)cc3Cl)c3c4ccccc4n(C)c3c2=O)cc1 | 131% |
| Cc1ccc(-c2c(C(=O)NCc3ccc(F)cc3)oc(=O)c3ccccc23)cc1 | 57% |
| Cc1cc(C)n(-c2nc3ccccc3nc2Nc2ccc(Cl)cc2Cl)n1 | 75% |
| CCOC(=O)c1[nH]c2ccccc2c1NC(=O)c1ccc(OC)c(OC)c1 | 131% |

| SMILES | survival |
| --- | --- |
| Cc1ccc(-c2nc(NC(=O)CSc3cc(C)c4ccccc4n3)ns2)cc1 | 65% |
| COc1cccc(CNC(=O)c2cc3c(-c4ccccc4F)nn(C)c3s2)c1 | 59% |
| CCc1ccc(C(=O)CC2(O)C(=O)N(C(C)C)c3ccccc32)cc1 (stereo unspecified) | 79% |
| COc1ccc(CNC(=O)CSc2ncc3c(n2)-c2ccc(Cl)cc2N(Cc2ccccc2)S3(=O)=O)cc1 | 49% |
| COc1ccc(NC(=O)Cn2cc(C(=O)c3ccccc3)c(=O)c3cc(OC)ccc32)c(OC)c1 | 92% |
| Cc1ccc(Cl)cc1NC(=O)c1sc2nc(C)c(C)c(C)c2c1N | 75% |
| Cc1ccc(-c2nc(S(=O)(=O)c3ccccc3)c(SCC(=O)NC3CCCCC3)o2)cc1 | 43% (active) |
| O=C(Nc1ccc(Cl)cc1C(F)(F)F)c1cc(S(=O)(=O)NCc2ccccc2)ccc1F | 130% |
| COc1cc(C(=O)Nc2cc(C)ccc2OCc2cc(=O)n3c(C)csc3n2)cc(OC)c1OC | 58% |
| CCOC(=O)c1ccc(N2C(=O)c3n[nH]c(-c4ccco4)c3C2c2ccc(O)c(OCC)c2)cc1 (stereo unspecified) | 69% |
| Cc1cccc(NC(=O)C2CCN(S(=O)(=O)c3cccc4nsnc34)CC2)c1 | 84% |
| Cc1ccc(-c2csc(/C(C#N)=C/c3ccccc3Cl)n2)cc1 | 21% (active) |
| COc1cccc(OCCSc2nc3ccccc3n2CC(=O)N2CCCCC2)c1 | 42% (active) |
| Cc1ccc2nc(-c3ccc(NC(=O)COc4ccccc4)cc3)sc2c1 | 68% |
| CCN(c1ccccc1)c1nnc(NC(=O)Nc2ccc(Br)cc2F)s1 | 97% |
| NC(=O)c1c(NC(=O)c2noc3c2CCCC3)sc2c1CCCC2 | 40% (active) |
| CCOc1ccc(NC(=O)c2c(NC(=O)c3ccccc3F)sc3c2CCC3)cc1 | 155% |
| COC(=O)c1cc(S(=O)(=O)N2CCN(c3ccc(OC)cc3)CC2)c[nH]1 | 73% |
| Cc1ccccc1Cn1c(COc2ccc(Cl)cc2)nc2ccccc21 | 114% |
| CCOC(=O)c1cc(-c2ccccc2)n(-c2cccc(C(=O)Nc3ccc(OC)cc3)c2)c1C | 83% |
| O=C(CCNS(=O)(=O)c1ccc2c(c1)CCCC(=O)N2)NCc1ccccc1Cl | 87% |
| COc1ccc(CN(Cc2ccco2)C(=O)c2ccccc2F)cc1 | 74% |
| CCOC(=O)c1c(C)oc2ccc(OCC(N)=O)cc12 | 100% |

| SMILES | survival |
| --- | --- |
| Cc1cccc(N2CCN(C(=O)CCNS(=O)(=O)c3ccc4c(c3)CCN4C(=O)C3CC3)CC2)c1C | 73% |
| Cc1ccc(CNC(=O)CCCCCn2c(=O)c3sccc3n(CC(=O)N3CCCCC3C)c2=O)cc1 (stereo unspecified) | 48% (active) |
| COc1ccc(NC(=O)C2CCCN2S(=O)(=O)c2ccc3nc(-c4ccccc4)[nH]c3c2)cc1 (stereo unspecified) | 77% |
| Cc1cccc(N2CCN(C3(c4ccccc4)C(=O)c4ccccc4C3=O)CC2)c1C | 79% |
| Cc1ccccc1C(=O)Nc1ccccc1C(=O)OCc1cc(=O)n2ccsc2n1 | 77% |
| Cc1ccc(Cl)cc1N1CCN(C(=O)c2cc(S(=O)(=O)N3CCCCC3)cn2C)CC1 | 83% |
| Cc1ccc(NC(=O)CSc2nc(-c3cccs3)cc(C(F)(F)F)n2)cc1C | 155% |
| CC(C)(C)N(Cc1ccccc1)C(=O)CSc1nnc(CNc2ccc(F)cc2)o1 | 74% |
| CN(C)c1ccc(C(CNC(=O)Cc2ccc(Cl)cc2)N2CCOCC2)cc1 (stereo unspecified) | 63% |
| N#CC1=C(N)OC2=C(C(=O)CCC2)C1c1ccccc1C(F)(F)F (stereo unspecified) | 78% |
| CCc1ccc(NC(=O)CN2CCSc3ccc(S(=O)(=O)N4CCCC4)cc32)cc1 | -4% (active) |
| CCOC(=O)c1cc(-c2ccc(OC)cc2)n(CCC(=O)Nc2cccc(C(C)=O)c2)c1C | 64% |
| CCc1ccc(NC(=O)CCn2nc(C)c(S(=O)(=O)N3CCCCC3)c2C)cc1 | 128% |
| Cc1oc(-c2ccc(C(=O)NCCCOC(C)C)cc2)nc1CS(=O)(=O)c1ccccc1 | -4% (active) |
| Sc1ccc2oc3ccc(S)cc3c2c1 | 93% |
| CCOc1ccc(OCC)c(NC(=O)c2csc3c2CCCC3)c1 | -2% (active) |
| COc1cc(OC)c(NC(=O)NCCn2nnc3cc(S(=O)(=O)N(C)C)ccc32)cc1Cl | 88% |
| CCOc1ccc(C(=O)c2oc3ccccc3c2NC(=O)Cc2coc3cc(C)cc(C)c23)cc1 | 100% |
| CCN(Cc1nc(-c2ccc(OC)cc2)oc1C)S(=O)(=O)c1ccc(C)cc1 | 95% |
| COC(=O)c1ccccc1NC(=O)C1=C(C)C(=O)OC12CCCCCC2 | 84% |
| COc1ccc(C2C=C(c3ccccc3)Nc3nc(NS(=O)(=O)c4ccc(C)cc4)nn32)cc1 (stereo unspecified) | 55% |
| Cc1cc(C)cc(NS(=O)(=O)c2ccc3c(c2)NC(=O)C(C)S3)c1 (stereo unspecified) | 11% (active) |
| CCCNC(=O)CSc1nc(-c2ccccc2)cc(C(F)(F)F)n1 | 77% |

| SMILES | survival |
| --- | --- |
| Cc1ccc(Cl)cc1NC(=O)CN1C(=O)C(C)(C)c2cc(S(=O)(=O)N3CCCCC3)ccc21 | 6% (active) |
| COc1ccc2cc(-c3nc(Cl)c4c5c(sc4n3)CC(C)CC5)c(=O)oc2c1 (stereo unspecified) | 77% (active) |
| CCOC(=O)c1c(C)n(-c2ccccc2)c2ccc(OC(=O)c3ccccc3)cc12 | 3% (active) |
| Cc1ccc(NC(=O)C(Cc2ccccc2)NS(=O)(=O)c2ccc3c(c2)c(=O)n(C)c(=O)n3C)cc1 (stereo unspecified) | 64% |
| O=C1COc2cc(S(=O)(=O)CCC(=O)NC3CCCCC3)c(Cl)cc2N1 | 93% |
| Cc1cccc(OCC(=O)Nc2ccc(NC(=O)c3ccco3)cc2)c1 | 83% |
| Cc1ccc(N(C(=O)Cn2nnc(-c3ccc(C)o3)n2)C(C(=O)NC2CCCCC2)c2ccc(F)cc2)c(C)c1 (stereo unspecified) | 66% |
| COc1ccc(C(=O)NC2CC(=O)N(c3ccc4c(c3)OCCO4)C2)cc1 (stereo unspecified) | 100% |
| CCN(CC)CCNC(=O)c1c(C)oc2ncn(C)c(=O)c12 | 91% |
| CCOc1ccc(Nc2c(S(=O)(=O)c3ccc(Cl)cc3)cnc3ccc(OC)cc23)cc1 | 67% |
| CC(C)c1ccc(NC(=O)c2cccc3c2C(=O)N(C2CCCCC2)C3)cc1 | -10% (active) |
| Cc1ccc2oc(C(=O)Nc3c(C(=O)Nc4ccccc4)oc4ccccc34)cc(=O)c2c1 | 73% |
| CCc1cccc(CC)c1-n1nnc2c(sc3nc(C)cc(C)c32)c1=O | 83% |
| COc1cccc2c1Oc1ncccc1N(c1ccc(C(=O)NCc3ccccc3C)s1)C2 | 84% |
| COC(=O)c1cc2sc(Cl)cc2n1Cc1nc(-c2ccccc2C)oc1C | 78% |
| Cc1cc(=O)n(Cc2ccccc2)c2c1c(C)nn2-c1ccccc1 | 89% |
| CCOc1ccc(C2c3[nH]c4ccccc4c3CCN2C(=O)CCc2ccccc2)cc1 (stereo unspecified) | 116% |
| Cc1nn2c(=O)cc(COC(=O)COc3ccc(F)cc3)nc2s1 | 94% |
| OCc1cnc(SCc2ccc(F)cc2)n1Cc1ccc(F)cc1 | 88% |
| Cc1cc(Cl)c2cccc(Br)c2n1 | 110% |
| COCCNC(=O)C1CCN(S(=O)(=O)c2ccc3c(c2)CCCN3C(C)=O)CC1 | 85% |
| COc1ccc(CCNc2ncnc3c2c(-c2ccccc2)cn3-c2ccc(Cl)cc2)cc1OC | 97% |
